Experimental data as given in PubChem BioAssay AID2158 (National Center for Advancing Translational Sciences (NCATS), 2009).
Inconclusive results are not listed. Active and inactive are the calls of the source. Calls follow the shape of the dose curve; as a rule, active = well fitted inhibition curve with a large enough effect; inconclusive = small, poorly fitted or top-dose-only effect; inactive = no such curve, though single readings can be large or run the other way.

biological target: Cruzipain (Trypanosoma cruzi) (UniProt P25779); assay: Confirmation qHTS Assay for Inhibitors of Cruzain; details: purified cruzain, Z-FR-AMC fluorescence, 0.01% Triton; also: nearly all actives have a fitted effect of over 40% in size;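 as to Activity change, negative = inhibition: plate controls were uninhibited enzyme control for no effect and buffer wells lacking enzyme for full effect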
Outline: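 Purified cruzain, 1.5 nM, pre-incubated 15 min at room temperature with compound in 100 mM sodium acetate pH 5.5, 5 mM DTT, 0.01% Triton X-100. Then 2 uM Z-FR-AMC added; AMC fluorescence (ex 360/em 450 nm) increase over 60 s gave reaction progress.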
Potency is read from the fitted curve at half-maximal effect.

Cruzipain (Trypanosoma cruzi), sequence (P25779 123-467 limits assumed): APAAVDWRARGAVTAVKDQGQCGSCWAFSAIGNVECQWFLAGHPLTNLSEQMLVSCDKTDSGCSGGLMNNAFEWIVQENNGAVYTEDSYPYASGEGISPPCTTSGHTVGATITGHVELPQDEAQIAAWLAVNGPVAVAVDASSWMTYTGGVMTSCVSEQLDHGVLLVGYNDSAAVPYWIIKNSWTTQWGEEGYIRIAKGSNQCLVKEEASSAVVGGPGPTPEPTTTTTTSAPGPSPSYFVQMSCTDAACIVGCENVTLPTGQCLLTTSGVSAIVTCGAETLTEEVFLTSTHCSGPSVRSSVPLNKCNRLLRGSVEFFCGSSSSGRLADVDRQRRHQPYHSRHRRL

Activity change, negative = inhibition, inactive:
Cc1csc(N/N=C/c2ccc(O)c([N+](=O)[O-])c2)n1 -63.9%
Cc1ccc2[nH]c(=O)c(CN(Cc3ccco3)Cc3nnnn3Cc3ccccc3)cc2c1 -13.8%
NC(N)=NCCC[C@H](NC(=O)CNC(=O)c1ccccc1)C(=O)Nc1cc(C(F)(F)F)ccc1Cl -8.36%
Cc1ccccc1-n1c(C)cc(/C=C2/C(=N)N3C(c4ccccc4)=CSC3=NC2=O)c1C -3.9%
O=C(Nc1cc(C(F)(F)F)ccc1Cl)[C@H](O)CCc1ccccc1 -26.3%

Potency, active:
CNc1oc(/C=C/c2cc(OC)c(OC)c(OC)c2)nc1C#N 15.8 µM
Cc1ccccc1OCC(=O)NCC(=O)OCC(=O)c1ccc(Br)cc1 35.5 µM
CC(C)(C)CNc1nc(C#N)nc(Nc2ccccc2)n1 2 µM
N#Cc1nc(N2CCCCC2)nc(N2CCOCC2)n1 2.82 µM
O=C(NCCc1nc2ccccc2n1CCCOc1cccc2ccccc12)C1CCCCC1 2.24 µM
C/C(CC(=O)Nc1ccc(Cl)c(Cl)c1)=N\NC(N)=S 1.12 µM
COc1cc(Cl)c(C)cc1NC(=O)C(OC(=O)CNC(=O)c1ccccc1)c1ccccc1 (stereo not given) 31.6 µM
C=C(C)C(=O)OC1(C(F)(F)F)Oc2cc(C)ccc2NC1=O (stereo not given) 14.1 µM
COc1cccc2c1[C@@H]1CN(CCCCn3c(=O)[nH]c4c(sc5ncc(-c6ccccc6)nc54)c3=O)C[C@@H]1CO2 15.8 µM
CCCCNc1nc(C#N)nc(Nc2ccccc2)n1 0.891 µM
